Results taken from the supplement of paper PMC13380429.

Test system: Vero E6 infected with SARS-CoV-2
Assay: inhibition of SARS-CoV-2 cytopathic effect; higher = more antiviral protection, active = above 15
Details: 48 h

Measured: inhibition of SARS-CoV-2 cytopathic effect

COc1ccc(CNC(=O)/C=C/c2ccc3[nH]cc(CCN(C)C)c3c2)cc1
inactive: 1 nM 2.58% | 8.33 nM 0.05% | 100 nM 1.04% | 833.33 nM 1.72% | 10000 nM 2.86%

CC(C)(C)NCC(O)COc1ccc(NC(=O)NC2CCCCC2)cc1 (stereo not given) [talinolol]
inactive: 1 nM 0.2% | 8.33 nM -2.2% | 100 nM -0.81% | 833.33 nM 0.83% | 10000 nM 0.7%

CCOC(=O)Nc1ccc(NCc2ccc(F)cc2)cc1N [Retigabine]
inactive: 1 nM -1.92% | 8.33 nM 1.16% | 100 nM -1.6% | 833.33 nM -2.18% | 10000 nM 1.01%

COc1ccc(C2CC(c3c(O)cc(C)oc3=O)=NCCS2)c(OC)c1 (stereo not given)
inactive: 1 nM 0.21% | 8.33 nM 3.01% | 100 nM -2.07% | 833.33 nM -0.81% | 10000 nM -8.62%

Cc1cccc(C)c1NC(=O)/N=C1\CCCN1C [xilobam]
inactive: 1 nM -1.73% | 8.33 nM -0.97% | 100 nM 1.82% | 833.33 nM -0.83% | 10000 nM 1.68%

Cn1nccc1Nc1nccc(-c2ccn([C@H](CO)c3ccc(Cl)c(F)c3)c(=O)c2)n1
inactive: 1 nM 0.72% | 8.33 nM 0.13% | 100 nM -0.395% | 833.33 nM -5.82% | 10000 nM -9.29%

CC(C)(C)N1CCC(c2ccccc2)(c2ccccc2)CC1 [budipine]
inactive: 1 nM 0.7% | 8.33 nM 3.31% | 100 nM 2.48% | 833.33 nM -0.28% | 10000 nM 1.72%
